Hit rate of the full screen: of about 52,000 compounds, about 1,700 (3.3%) were called active. What follows is part of a selection rich in actives, with near analogues and random picks from the rest. Values without a mark were called inactive. Rule as the data show it: active = survival mostly below about 52% (no sharp cut-off); inactive = mostly above about 56%.
system: Wild type; experiment: S. aureus survival, RN4220 and DeltatarO strains – OD600, teichoic acid synthesis inhibitors, primary screen (AID 463173); details: S. aureus RN4220 wild type/DeltatarO growth, OD600, 18 h, active compounds read low, screened at 18.75 µg/mL (by protocol)

SMILES	survival
CCOC(=O)c1c(NC(=O)c2cc(OCC)c(OCC)c(OCC)c2)sc2c1CCCCC2	83%
CCOc1ccc(S(=O)(=O)Nc2cccc(-c3ccc(OCC)nn3)c2)cc1	71%
CCC(C)NC(=O)Cn1c(=O)n(-c2cc(OC)cc(OC)c2)c(=O)c2ccccc21 (stereo not given)	94%
COC(=O)C1=C(c2ccccc2)c2ccccc2S(=O)(=O)N1CC(=O)Nc1cc(C)ccc1C	77%
Cc1c(CC(=O)NCCc2ccccc2)c(=O)oc2c(C)c3occ(C(C)(C)C)c3cc12	84%
Cc1nc2nc(SCC(=O)NCc3ccccc3)nn2c(C)c1Cc1ccccc1Cl	128%
O=C(Cc1cccc([N+](=O)[O-])c1)NCc1nc2cccnc2n1Cc1ccc(F)cc1	133%
CSc1nc(Nc2ccc(F)cc2)cc(-c2ccccc2)n1	-2% (active)
COc1ccc(C2=CC(c3cccc(C)c3)n3nnnc3N2)cc1 (stereo not given)	71%
COc1cccc(/C=N/NC(=O)CSCc2ccccc2)c1O	108%
CCCCN(CCCC)CCNC(=O)CN1C(=O)CSc2ccc(S(=O)(=O)N3CCCCC3)cc21	110%
Cc1ccc2cccc(NC(=O)c3ccc(-c4ccc(Cl)cc4Cl)o3)c2n1	69%
Cc1ccc(C(=O)/C=C/c2cn(CC(O)CN3CCc4ccccc43)c3ccccc23)cc1 (stereo not given)	76%
CCc1ccc(CNC(=O)C2COc3ccc(OC)cc3C2)cc1 (stereo not given)	93%
Cc1cccc(NC(=O)c2c(NC(=O)c3cccs3)sc3c2CCC(C)C3)c1 (stereo not given)	75%
Cc1cccc(NC(=O)CN2C(=O)C(c3ccc(F)cc3)=NC23CCCCCC3)c1C	73%
CCCOc1ccc(CNC(=O)C2CCN(c3nc4ccccc4nc3C(F)(F)F)CC2)cc1	59%
CNC(=O)C1CCC(Cn2c(=O)c3sccc3n(CC(=O)NCc3ccc(C)cc3)c2=O)CC1 (stereo not given)	73%
Cc1cccc(Cc2c(C)nc3nc(SCC(=O)NCc4ccccc4)nn3c2C)c1	71%
O=C(NCCc1ccccc1Cl)C1CCN(c2nc3ccccc3nc2C(F)(F)F)CC1	10% (active)
Cc1cc(C)cc(Nc2cc(C(=O)NCc3ccccc3)c3ccccc3n2)c1	139%
Cn1ncc2c(NCc3ccc(Cl)cc3)ncnc21	75%
CCc1nc2ccccc2n1CCCCOc1ccccc1C	24% (active)

SMILES	survival
COc1ccc(N2CCN(CC(O)COc3ccc(C(C)(C)C)cc3)CC2)cc1 (stereo not given)	87%
CCN(C(=O)C1CCC(CNS(=O)(=O)c2cccc3nsnc23)CC1)c1ccccc1 (stereo not given)	76%
Cc1cc(C)cc(NC(=O)CCCc2nnc3n(CC(C)C)c(=O)c4sccc4n23)c1	97%
CCOC(=O)CC(NC(=O)CCc1c(C)nc2cc(-c3ccccc3)nn2c1C)c1ccc(C)cc1 (stereo not given)	128%
Cc1cccc(C(=O)NNc2ncnc3c2cnn3-c2ccc(C)cc2C)c1	124%
Cc1sc2nc(CN(CCc3ccccc3)C(=O)c3ccco3)[nH]c(=O)c2c1C	100%
CC1CCN(CC(=O)N2CCCc3c2c(=O)oc2ccc(OCc4ccccc4)cc32)CC1	86%
Cc1ccc(C)c(N2CCN(C(c3ccccc3)c3nnc(-c4ccccc4F)o3)CC2)c1 (stereo not given)	53%
O=C(Nc1ccccc1)N(Cc1c[nH]c2ccccc12)C1CCCCCC1	48%
Cc1cc(-c2ccccc2)n2nc(-c3cccc(Br)c3)cc2n1	55%
CCOc1ccccc1Nc1sc(C(=O)c2ccc(Cl)cc2)c(N)c1S(=O)(=O)c1ccccc1	19%
Cc1ccc(C(=O)NCC(c2ccco2)S(=O)(=O)c2ccccc2)cc1C (stereo not given)	72%
CCCN(C(=O)CCn1cnc2onc(-c3ccc(F)cc3)c2c1=O)c1ccccc1C	72%
Cc1ccc(NC(=O)c2c(C)oc3ccc(O)c(CN4CCCCC4)c23)cc1	86%
CC1CCN(C(=O)CSc2nc(-c3ccc(F)cc3)cc(C(F)(F)F)n2)CC1	11% (active)
CC1(c2ccccc2)CC(C)(C)N(C(=O)c2cccc(Cl)c2)c2ccccc21 (stereo not given)	6% (active)
CCOC(=O)c1[nH]c2ccccc2c1N=CN(C)C	104%
CCCCc1nc2ccccc2n2c(-c3ccc(OC)cc3)c3c(=O)n(C)c(=O)n(C)c3c12	52%
O=C1CC(c2ccccc2)Sc2ccccc2N1Cc1ccc(F)cc1 (stereo not given)	16% (active)
COc1cccc(C(=O)c2cn(CC(=O)NCCc3ccccc3)c3nc(C)ccc3c2=O)c1	64%
COc1ccc(CCNC(=O)C(=O)NCC(c2ccc3c(c2)OCO3)N2CCOCC2)cc1OC (stereo not given)	73%
Cc1ccc(CNC(=O)c2c[nH]n3c(=O)c(Cc4ccc(F)cc4Cl)c(C)nc23)cc1	-15% (active)

From PubChem BioAssay AID463173 (ICCB-Longwood Screening Facility, Harvard Medical School, 2010)
